# Test results: the supplement of paper PMC12636033
# ± gives the standard deviation of the averaged measurements. The full ranking holds about 33,000 sequences; the median of “E-score (rank enrichment, -0.5 to 0.5)” is about -0.0028, and the highest 2% start at about 0.23. Shown is part of a subset that was picked to be rich in the highest values.
# Test system: 2Sb-muMax20 (muMax20 with two 1,3-bis(methyl)benzene Cys staples, A13C/A17C and Q88C/A92C, C-terminal Lys)
# Experiment: PBM 8-mer E-score (E-score (rank enrichment, -0.5 to 0.5)); higher = stronger preferential binding
# Protocol: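 Protein binding microarray (universal PBM chip covering all 10-mers in fixed probe flanks) with chemically synthesized human Max(13-93) bHLH-LZ analogs (not full-length Max) bearing noncanonical residues (hArg, Tha, Aib, Nle at 65) and aromatic Cys staples. Read-out per 8-mer (and its reverse complement): E-score (rank-based enrichment, -0.5 to 0.5) and Z-score of median probe intensity.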
row,Sequence,PBM 8-mer E-score
1,AAAAAGTT,0.16 ± 0.014
2,GATTAATC,-0.0411 ± 0.03
3,GCCACCCC,0.0125 ± 0.1
4,AACGTGGG,0.196 ± 0.0051
5,GCCCGCCA,0.0111 ± 0.022
6,AGGTACAA,0.0983 ± 0.038
7,ACGTCAAA,0.148 ± 0.052
8,GTATTAAA,0.177 ± 0.05
9,GAGCAACC,-0.0186 ± 0.037
10,AATTCCCA,0.251 ± 0.056
11,GGCGCAAC,-0.0786 ± 0.013
12,CCCCAACC,0.131 ± 0.087
13,ATACAGTG,0.237 ± 0.028
14,AAGATCTT,0.257 ± 0.052
15,AATATATT,0.24 ± 0.054
16,ATACGCAA,0.303 ± 0.0063
17,CTCTCCAG,-0.198 ± 0.013
18,AACCACGC,-0.0289 ± 0.036
19,CCAATTGA,0.252 ± 0.0093
20,ACGTGTGG,0.151 ± 0.034
21,CTGCATAC,0.0495 ± 0.019
22,AAGTATTA,0.157 ± 0.094
23,GCTCTGGA,-0.0441 ± 0.02
24,GGGAGACA,0.115 ± 0.016
25,CGTCAATA,-0.0166 ± 0.034

row,Sequence,PBM 8-mer E-score
1,CCAGGTGA,-0.197 ± 0.057
2,AGCGCCCC,-0.0138 ± 0.11
3,AGTATAAT,0.24 ± 0.091
4,AAAATCCA,0.232 ± 0.0091
5,AAGTTTAC,-0.0181 ± 0.035
6,AAAGGAGA,0.102 ± 0.13
7,ATAAGACC,0.114 ± 0.078
8,ATAGCAAA,0.1715 ± 0.0012
9,CAGTAAGC,0.00962 ± 0.05
10,AAATAATA,0.149 ± 0.025
11,CGACCAAG,-0.128 ± 0.0088
12,CCTTATTC,-0.00564 ± 0.062
13,AACTTCAA,0.00863 ± 0.015
14,CTCGCCAG,-0.193 ± 0.077
15,ATTGTTTC,0.248 ± 0.046
16,ACGGATCT,-0.242 ± 0.042
17,ATCCACCG,-0.1554 ± 0.001
18,CGGTAGCA,0.0259 ± 0.0084
19,CGTACCCC,0.246 ± 0.015
20,GTCGTAAC,0.00633 ± 0.033
21,GGCCACAC,-0.0997 ± 0.082
22,CGTAATAG,0.168 ± 0.063
23,ACTATAGC,-0.0113 ± 0.072
24,AATGTTGA,0.0172 ± 0.078
25,AACCACGT,0.304 ± 0.0045

row,Sequence,PBM 8-mer E-score
1,CCTGCATC,-0.118 ± 0.02
2,ACAATTGA,0.194 ± 0.031
3,ATAGAAAC,0.0134 ± 0.036
4,TATTAAAA,0.142 ± 0.065
5,ACGCGGCA,-0.1504 ± 0.0011
6,ACTGTTTC,0.0301 ± 0.064
7,ACAATCTC,0.149 ± 0.018
8,TTATGAAA,-0.0227 ± 0.036
9,ATCTACTA,0.243 ± 0.026
10,AAATAGGG,0.286 ± 0.0043
11,GTGCATCA,0.0577 ± 0.073
12,TATGAATA,0.211 ± 0.052
13,GATGAATA,0.246 ± 0.059
14,CACACGTC,-0.172 ± 0.057
15,ATTGCATG,0.13 ± 0.006
16,CACTAATA,0.113 ± 0.031
17,ACGCGCGT,0.3355 ± 0.0029
18,ACTCCCCG,0.168 ± 0.015
19,TAAGTGTA,-0.00771 ± 0.18
20,ATCGACGC,0.0538 ± 0.027
21,GTTAAATA,0.23 ± 0.023
22,GATCTCCC,0.122 ± 0.056
23,ACTGAGCC,-0.209 ± 0.022
24,CCGATCGC,0.0847 ± 0.035
25,ATTGTGTC,0.0993 ± 0.063

row,Sequence,PBM 8-mer E-score
1,AGGTAGCA,0.107 ± 0.065
2,GCTCATTA,0.155 ± 0.098
3,ATCCCCTA,0.2799 ± 0.00079
4,GAAACATC,0.0426 ± 0.019
5,ACACGTGC,0.409 ± 0.0079
6,AAATTATC,0.107 ± 0.0057
7,AGCACGTA,0.128 ± 0.038
8,GCTAGGTA,-0.0432 ± 0.18
9,CACCTCAA,-0.0623 ± 0.06
10,AGATGATC,-0.147 ± 0.013
11,GTACAAAA,0.27 ± 0.0082
12,AATGCAAG,0.134 ± 0.016
13,TGCTAGCA,0.245 ± 0.069
14,ACAATACT,0.098 ± 0.011
15,ACAATAAT,0.2723 ± 0.0017
16,ACCCCAAC,0.217 ± 0.019
17,GCATTATA,0.14 ± 0.041
18,ATCGTAAT,0.246 ± 0.023
19,GGTATATA,0.235 ± 0.013
20,ATAAATAG,0.111 ± 0.04
21,ATAAGGAA,-0.0755 ± 0.029
22,ACTTGCGA,0.141 ± 0.053
23,GAGGCTCC,-0.117 ± 0.064
24,GGAAAGCC,-0.00378 ± 0.093
25,GAACCACC,-0.0303 ± 0.047

row,Sequence,PBM 8-mer E-score
1,AGCCCACG,0.0705 ± 0.024
2,CTATCAAG,0.0675 ± 0.11
3,AGCCGCGG,-0.23908 ± 0.00016
4,CGAGTCAG,-0.177 ± 0.05
5,CTACCGAC,-0.0505 ± 0.014
6,AATGGCGA,0.135 ± 0.067
7,ATGGCCGC,-0.0812 ± 0.007
8,GTATATAC,0.296 ± 0.039
9,ATTATAAC,0.306 ± 0.0034
10,AAGGGGCG,0.0188 ± 0.025
11,ATTGTAGC,-0.106 ± 0.0083
12,GCCTAACA,0.0954 ± 0.1
13,CAAGGCAA,0.0983 ± 0.056
14,GGAATTCC,-0.26 ± 0.055
15,ATTGCATA,0.228 ± 0.028
16,AAACCGGG,0.0468 ± 0.0036
17,TACTAATA,0.112 ± 0.037
18,AGATGTAT,0.181 ± 0.031
19,AAACAAAC,0.0967 ± 0.0062
20,CGTTATAA,0.129 ± 0.021
21,AATTGTAG,0.0147 ± 0.034
22,ATCTCCAA,0.107 ± 0.026
23,GAATAAAA,0.0229 ± 0.074
24,AACTATAA,0.102 ± 0.024
25,ACCCTTGA,-0.145 ± 0.041

row,Sequence,PBM 8-mer E-score
1,CCTGTTAC,0.274 ± 0.049
2,AACCCCAG,0.0383 ± 0.14
3,CAGGTCCG,-0.237 ± 0.054
4,TACCCTCA,0.0472 ± 0.026
5,ATTAGGTG,0.199 ± 0.0049
6,TATAGGGA,-0.0259 ± 0.048
7,ATAGTGCG,0.0132 ± 0.011
8,ACGTCTTA,-0.193 ± 0.025
9,AGAGCGTA,0.00302 ± 0.045
10,ATGCTTCG,0.00498 ± 0.0021
11,AAACATAT,0.247 ± 0.042
12,ACGTGATC,0.187 ± 0.028
13,GAACGTGA,0.00502 ± 0.1
14,AAGTGTCC,0.0439 ± 0.046
15,AATTAAGA,0.216 ± 0.038
16,AAAATCAC,0.28 ± 0.019
17,ATCTAGGG,0.171 ± 0.013
18,ATAACATC,0.211 ± 0.049
19,ACTACATA,0.239 ± 0.06
20,ACAAAATA,0.193 ± 0.13
21,CTATGCGC,-0.0257 ± 0.0089
22,GCGCGCGC,0.3223 ± 0.00078
23,ATGTTGAC,0.0701 ± 0.026
24,AACGTTCC,0.142 ± 0.028
25,AATACGCA,0.251 ± 0.0039

row,Sequence,PBM 8-mer E-score
1,ATTGTTTG,0.106 ± 0.05
2,GGATTGTA,0.156 ± 0.046
3,GTTTACGA,0.233 ± 0.0029
4,ACCACGTC,-0.01627 ± 2.1e-05
5,AACAAAAT,0.275 ± 0.042
6,GGGGTTGA,0.138 ± 0.03
7,GCACGCAA,-0.108 ± 0.043
8,ACGGAACT,-0.0318 ± 0.08
9,TACATGCA,0.181 ± 0.0009
10,ACCGTCCG,-0.254 ± 0.034
11,ACTAGTAG,0.113 ± 0.013
12,AATTAAGT,0.24 ± 0.005
13,ACTTGGGG,0.3507 ± 0.0032
14,ATTGATGC,0.125 ± 0.018
15,CGTCCACC,-0.0444 ± 0.07
16,CCACCCTA,0.189 ± 0.0062
17,AACACAAA,0.25 ± 0.03
18,ATTTTATA,0.206 ± 0.038
19,ATTGGGGG,0.0136 ± 0.03
20,GGAACATA,0.0124 ± 0.063
21,GCCGCCCC,0.0256 ± 0.14
22,AATCACAC,0.131 ± 0.016
23,ATGAAGGA,0.0372 ± 0.02
